For 58 compounds, inhibition results are on record in PubChem BioAssay AID485346 (Sanford-Burnham Center for Chemical Genomics, 2010).

Among all 330,000 compounds or so, about 10,000 (3%) were called active. Many of the other results were omitted from the sample, so actives are more common in it than they were. A number with no mark means an inactive call.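 How the source made its calls: active means inhibition of at least 50% at 8 µM in the primary screen; inactive means the rest.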

The target of this assay is Protein Mdm4 (Homo sapiens) + E3 ubiquitin-protein ligase Mdm2 (Homo sapiens) (UniProt O15151+Q00987). In words: inhibitors of human Mdm2-MdmX association, primary screen, cell-based, luminescence, split luciferase, SaOS-2, uHTS (AID 485346). To be noted: SaOS-2 split-luciferase Mdm2/MdmX complementation, at 8 µM, stronger effect = higher value.
Protein Mdm4 (Homo sapiens) + E3 ubiquitin-protein ligase Mdm2 (Homo sapiens), sequence (O15151 whole entry, looked up): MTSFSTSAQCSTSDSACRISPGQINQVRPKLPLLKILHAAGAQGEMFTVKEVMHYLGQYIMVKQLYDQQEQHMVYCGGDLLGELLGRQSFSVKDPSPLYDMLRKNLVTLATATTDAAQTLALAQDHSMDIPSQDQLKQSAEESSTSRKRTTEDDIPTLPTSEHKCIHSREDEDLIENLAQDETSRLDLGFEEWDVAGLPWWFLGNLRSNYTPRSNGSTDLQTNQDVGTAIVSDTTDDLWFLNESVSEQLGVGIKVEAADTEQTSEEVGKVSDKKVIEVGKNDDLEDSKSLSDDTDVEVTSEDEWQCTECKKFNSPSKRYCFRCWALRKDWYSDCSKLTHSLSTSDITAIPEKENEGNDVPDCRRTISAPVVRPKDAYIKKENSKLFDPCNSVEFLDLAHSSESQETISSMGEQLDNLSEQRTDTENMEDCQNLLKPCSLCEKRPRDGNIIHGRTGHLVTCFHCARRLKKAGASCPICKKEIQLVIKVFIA
Protein Mdm4 (Homo sapiens) + E3 ubiquitin-protein ligase Mdm2 (Homo sapiens), sequence (Q00987 whole entry, looked up): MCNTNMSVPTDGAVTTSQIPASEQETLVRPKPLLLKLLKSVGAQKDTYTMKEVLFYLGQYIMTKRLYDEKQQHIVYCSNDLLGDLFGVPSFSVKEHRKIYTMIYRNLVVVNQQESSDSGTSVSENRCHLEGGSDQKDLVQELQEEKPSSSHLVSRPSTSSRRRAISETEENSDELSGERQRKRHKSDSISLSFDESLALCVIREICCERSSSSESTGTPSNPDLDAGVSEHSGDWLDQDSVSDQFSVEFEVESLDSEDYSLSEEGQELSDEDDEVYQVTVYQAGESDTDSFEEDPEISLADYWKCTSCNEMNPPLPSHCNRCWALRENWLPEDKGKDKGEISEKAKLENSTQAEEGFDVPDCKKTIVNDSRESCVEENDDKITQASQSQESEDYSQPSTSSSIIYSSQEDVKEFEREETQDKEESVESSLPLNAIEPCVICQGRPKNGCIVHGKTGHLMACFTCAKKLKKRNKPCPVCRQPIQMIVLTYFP
For orientation: inhibition means the relative decrease from the control value, in per cent. For `CC(C(=O)O)N1C(=O)c2cccc3cccc1c23` (stereo not drawn), the inhibition was 14.4%. Take `COc1ccccc1CNC(=O)COC(=O)c1sc(C)nc1C`: the inhibition was -9.07%. The same measure for `CCOC(=O)[C@H]1[C@H]2COc3cc(OC)ccc3[C@@H]2N2C(=O)CN(Cc3ccc(Cl)cc3)C(=O)[C@@]12C`: -12%.

Regarding `NS(=O)(=O)c1ccc(CCNC(=O)c2ccc([N+](=O)[O-])cc2[N+](=O)[O-])cc1`, the inhibition was -0.842%. On to `O=C(COC(=O)c1ccccc1Cl)NC1CCCCCCC1`, for which the inhibition is 4.18%. As for `Cc1ccc(Cn2c(=N)c(S(=O)(=O)c3ccc(C)cc3)cc3c(=O)n4ccccc4nc32)cc1`, the inhibition was 21.6%.

For the compound `COc1cc(OC)cc(C(=O)OCC(=O)Nc2sccc2C(N)=O)c1`, the inhibition was -6.16%. In the case of `CCOC(=O)C1=C(NC(=S)NC(=O)c2ccccc2)c2ccccc2CC1(C)C`, the inhibition was 51.4% (active). The same measure for `Cc1cc(NC(=O)COC(=O)/C=C/c2ccc(C)o2)no1`: 8.11%; for `C[C@@H]1C[C@@H]2O[C@H]2/C=C\C=C\C(=O)Cc2c(Cl)c(O)cc(O)c2C(=O)O1`: 79.3% (active). In the case of `O=C(c1ccc2c(c1)OCO2)N1CCOCC1`, the inhibition was 3.71%.

With `Cc1c(NC(=O)CSc2cccc3cccnc23)c(=O)n(-c2ccccc2)n1C`, the inhibition is 65.2% (active).

Regarding `O=C(CNC(=O)Cc1ccccc1)N=Nc1c(O)[nH]c2ccc(Br)cc12`, the inhibition was 37.6%. On to `O=C(Nc1nnc(-c2ccccc2F)s1)c1ccccc1F`, for which the inhibition was 54.1% (active).

On to `COc1cc(C(C(=O)NC2CCCC2)N(Cc2ccccc2)C(=O)c2snc(C(N)=O)c2N)ccc1O` (stereo not drawn), for which the inhibition was 21.6%. The same measure for `OC(CN=c1sc2ccccc2n1CC(O)COc1ccccc1)COc1ccccc1` (stereo not drawn): 33.4%. `CCCOc1ccc(C2=CSC3=NCCN23)cc1Cl`: the inhibition is 28.9%. As for `COc1cc(SC)ccc1C(=O)Nc1cc(C)ccn1`, the figure is -133%; as for `CC(C#N)OC(=O)c1cccnc1SCC(=O)Nc1ccc2c(c1)OCO2` (stereo not drawn), -12.8%; as for `Cc1ccc(NC(=O)CSc2cccc3cccnc23)c(C)c1`, 28.1%. As for `O=[N+]([O-])c1ccc(Oc2ccc(F)cc2Br)c2ccncc12`, the figure is 78% (active); as for `Cc1ccc(N(Cc2ccc(C(=O)Nc3ccccc3C(=O)NCc3ccco3)cc2)S(C)(=O)=O)cc1C`, 38.7%; as for `Cc1nnc(SCCCCSc2nnc(C)c(=O)[nH]2)[nH]c1=O`, -27.7%. The same measure for `CN(C)/C(CN1CCCCC1)=C1\N=C(c2ccccc2)OC1=O`: 0.454%; for `CCC1CCCCN1CCCNC(=O)C1CCC(Cn2c(=O)[nH]c3ccccc3c2=O)CC1` (stereo not drawn): -28.9%. As for `CC(C)(C)OC(=O)N1CCC(NC(=O)c2[nH]cnc2C(=O)N[C@@H](Cc2ccccc2)C(=O)OCc2ccccc2)CC1`, the inhibition is 65.6% (active). As for `COc1ccccc1C(=O)Nc1ccc(C)c(S(=O)(=O)N2CCCCC2)c1`, the figure is 15%; as for `Cc1nn(C)c(Cl)c1CN1CCC(n2nccc2NC(=O)C2CCCC2)CC1`, 12.6%. The same measure for `COc1ccc(-c2c(C)cc3oc(=O)cc(-c4ccccc4)c3c2C)cc1OC`: 7.66%; for `O=C(NCCN1CCOCC1)c1ccc(/C=C2\Sc3ccccc3N(Cc3ccc(F)cc3)C2=O)cc1`: 62.4% (active); for `Cc1ccc(C(C)C)cc1OCC(=O)Nc1ccccc1N1CCCC1`: 28.7%. Take `COc1cc(Cl)c(C)cc1NC(=O)[C@@H]1CCCN1C(=O)c1cccs1`: the inhibition is 6.14%. As for `CCCCn1c(N)c(N(CC(C)C)C(=O)c2ccc(Br)o2)c(=O)[nH]c1=O`, the figure is 25.9%. On to `CC(C)Oc1ccc(C(=O)NCC(=O)Nc2ccc3c(c2)CCC3)cc1`, for which the inhibition is -15.9%. For `COc1ccccc1OCCCC(=O)Nc1ccc2c(c1)OCCO2`, the inhibition was 6.28%. With `COc1cc(NC(=S)NCCSc2ccc(C)cc2)cc(OC)c1`, the inhibition was 27.5%.

As to `CC(O)CN(Cc1ccc(Cl)cc1)CC(C)O` (stereo not drawn), the inhibition was 14.3%. With `COC(=O)c1ccc(Nc2ncnc3sccc23)cc1`, the inhibition was 1.96%. `COCc1cc(=O)[nH]c(SC)n1`: the inhibition is 5.54%. Consider `COc1ccc(C(=O)NCc2nnc(SCC(=O)Nc3cccc(OC)c3)o2)cc1`, for which the inhibition is 20.2%. As for `COc1cc(Cl)cc(C2NC(=O)NC(C)=C2C(=O)NCc2ccccc2)c1O` (stereo not drawn), the figure is -8.24%. `NS(=O)(=O)c1ccc(N2C(=O)C3C4CC(C(Br)C4Br)C3C2=O)cc1` (stereo not drawn): the inhibition was -13.2%. The same measure for `COc1ccc(CC(=O)Nc2ccc(-c3nnc(-c4ccc(C)cc4)o3)cc2)cc1`: 99.8% (active); for `CCCC1C(=O)N2C(N(C)C)=Nc3ccc(C)cc3N2C1=O` (stereo not drawn): 15.1%. As for `CC(Sc1ccccc1F)C(=O)Nc1cccc(S(=O)(=O)N2CCOCC2)c1` (stereo not drawn), the inhibition is 8.39%.

`C=C(C)COc1ccc(-c2n[nH]c(C)c2-c2ccccc2OC)c(O)c1`: the inhibition was 53.6% (active). With `CC1CCN(CCCNC(=O)CN2C(=O)CSc3ccc(S(=O)(=O)N4CCCCC4)cc32)CC1`, the inhibition is 13%. As for `CC(=O)Nc1ccc(S(=O)(=O)Nc2ccc(N3CCCCC3)cc2)cc1`, the inhibition is 55% (active). As for `Cc1cccc(NC(=O)c2cccnc2Cl)n1`, the figure is 2.81%. Consider `CC1(C(=O)NNC(=S)NCC2CCCO2)CC1(Cl)Cl` (stereo not drawn), for which the inhibition is 9.98%. As for `Cc1nn(-c2ccccc2)c2sc(C(=O)N(Cc3ccco3)C(C)C(=O)NC(C)(C)C)cc12` (stereo not drawn), the figure is 50.9% (active); as for `Clc1ccc(C2[C@H]3CN(CC4CCCCC4)[C@H](c4ccccc4)C34CC2(c2cccnc2)C4)cn1` (stereo partly drawn), -0.579%; as for `Cc1cccc([C@H]2[C@@H]3C=CC[C@@H](C)[C@@H]3C(=O)N2Cc2ccccc2)c1`, 16.7%.

In the case of `COCCCNC(=S)NC(=O)c1ccccc1`, the inhibition is -18.2%. `COc1cccc2sc(N(CCCN(C)C)C(=O)C(c3ccccc3)c3ccccc3)nc12`: the inhibition was 92.5% (active). As for `CC(C)NC(=O)C(=O)NCCCOC(C)C`, the figure is 7.36%; as for `COc1cc(CC(=O)Nc2nc(-c3ccc(F)c(F)c3)cs2)cc(OC)c1OC`, 28.8%; as for `Cn1c(=O)n(Cc2ccco2)c(=N)c2c3c(sc21)CCCC3`, 15.6%.
